# High-throughput results: PubChem, several laboratories
# FBA Mtb inh: Mtb FBA enzyme inhibitors, primary screen, biochemical, fluorescence, strain H37Rv; inhibition, % at 1 µM; Fructose-bisphosphate aldolase (Mycobacterium tuberculosis (strain ATCC 25618 / H37Rv)), …; AID 588726, 2011; actives 2.3% (n = 360,000); purified M. tuberculosis FBA, fluorescence read-out; in the data active means inhibition above about 27%;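 further: 0% = vehicle and 100% = reference inhibitor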
# Target sequence (P9WQA3 whole entry, looked up): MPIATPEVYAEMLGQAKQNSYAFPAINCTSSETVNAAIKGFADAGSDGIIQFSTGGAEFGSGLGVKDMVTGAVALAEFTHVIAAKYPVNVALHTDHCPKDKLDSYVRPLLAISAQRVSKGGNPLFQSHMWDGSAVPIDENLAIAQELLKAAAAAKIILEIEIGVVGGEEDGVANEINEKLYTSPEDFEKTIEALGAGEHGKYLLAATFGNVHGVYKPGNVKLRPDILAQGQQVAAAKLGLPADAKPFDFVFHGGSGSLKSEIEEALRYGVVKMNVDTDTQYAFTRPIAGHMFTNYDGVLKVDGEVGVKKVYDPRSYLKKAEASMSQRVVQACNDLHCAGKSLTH
# GDH-TPI counter: GDH-TPI coupling enzyme inhibitors, primary screen, artefact control for M. tuberculosis FBA inhibitor project, biochemical, absorbance, full deck; actives 1.2% (n = 360,000); inhibition, % at 4.8 µM; GDH-TPI coupled enzyme counterscreen, NADH absorbance; in the data active means inhibition above about 30%;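 further: 0% = DMSO wells and 100% = wells lacking the enzyme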
# PrPC TRFRET: inhibitors of human cell surface prion protein PrPC, primary screen, cell-based, TR-FRET; actives 0.43% (n = 370,000); TR-FRET read-out; inhibition, % at 13.8 µM; in the data active means inhibition above about 24%; further: 0% = median of the test wells and 100% = reference compound wells
# BJeLR viability: MLPCN primary cell-based screen for lethality selective to Ras in HRASV12 cells | BJeLR (HRASV12) viability, CellTiter-Glo ATP luminescence, 48 h | inhibition, % (concentration not given with the values) | actives 0.17% (n = 300,000) | AID 1554, 2009; in the data active means inhibition above about 50%
# RecA splice inh: Mtb RecA intein splicing inhibitors, primary screen, biochemical, fluorescence, HTS. Protein RecA (Mycobacterium tuberculosis (strain ATCC 25618 / H37Rv)), P9WHJ3. cell-free RecA intein splicing. inhibition, % (no concentration beside the values). actives 0.75% (n = 290,000); in the data active means inhibition above about 30%;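 further: 0% = vehicle wells and 100% = reference inhibitor control wells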
# An asterisk follows results filed as active; i = inactive; / = no result given; + = active, no number. An excerpt weighted towards active compounds, which were near 4.2% of everything screened.
SMILES,FBA Mtb inh,GDH-TPI counter,PrPC TRFRET,BJeLR viability,RecA splice inh
O=C(Oc1ccc(C(=S)N2CCOCC2)cc1)c1ccc([N+](=O)[O-])cc1[N+](=O)[O-],0,9,-18,-2,46*
CCNC(=S)N/N=C/c1cn(Cc2ccc(F)cc2)c2ccccc12,-1,22,9,-2,-1
Cc1cc(C)n2cc(CSCC(=O)O)nc2n1,123*,12,5,1,1
Cn1c(NCc2ccco2)nc2ccccc21,-4,-3,3,1,-3
CC(/C=N/n1cnnc1)=C\c1ccco1,1,39*,6,-3,3
COc1ccc(-c2c(C#Cc3ccsc3)c3cc(-c4ccc(C(N)=O)cc4)ccc3n2C)cc1,3,12,4,/,/
O=S1(=O)CC2c3ccc(F)cc3CN2CN1CCc1ccccc1 (stereo not given),/,/,-1,/,/
Cc1c(Cl)cccc1NC(=O)COC(=O)C12CC3CC(CC(O)(C3)C1)C2,1,8,-4,/,/
C/C(=N\NC(=O)c1ccc2c(c1)OCO2)c1ccc(O)cc1,-1,33*,13,0,1
COc1ccc(C2=CC(c3ccco3)n3ncnc3N2)cc1 (stereo not given),71*,15,/,/,/
CSc1nc2nccc(-c3ccc(-c4ccccc4)cc3)n2n1,153*,20,0,-4,2
CC(/C=C/C=C/c1ccccc1)=N/NC(=O)C(O)c1ccccc1 (stereo not given),-3,50*,-4,-15,0
Nc1ccc2nc(-c3ccccc3)sc2c1,+,26,8,2,-1
COCCCN1C(=O)[C@H](CC(=O)NCc2ccccc2)[C@]2(C(=O)OC)CCCCC=C12,/,/,5,/,/
COc1c2ccoc2c(OC[C@@H](OC(C)=O)C(C)(C)O)c2oc(=O)ccc12,6,11,-7,/,/
COC(=O)c1cc2c(c3c4cc(OC)ccc4n(S(=O)(=O)c4ccc(C)cc4)c13)C(=O)N(C)C2,/,/,9,/,/
CCOC(=O)c1sc(NC(=O)c2ccco2)nc1-c1ccccc1,1,35*,9,5,-1
COc1ccc(-c2cc(C(=O)N3CCOCC3)c3cc(C)ccc3n2)cc1,157*,14,-7,-4,1
O=C(Nc1ccc2c(c1)CCC2)c1ccc(F)cc1,117*,6,-1,8,3
N=c1c(C(=O)NCCN2CCOCC2)cc2c(=O)n3ccccc3nc2n1CCc1ccccc1,173*,1,-37,0,-379
O=C(N/N=C\C=C\c1ccco1)c1cncc(Br)c1,-2,34*,2,-2,1
CCOCCCNC(=O)c1c(N)n(-c2ccc(S(N)(=O)=O)cc2)c2nc3ccccc3nc12,33*,6,-3,1,-29
CC[C@@H](C)[C@H](CNC)NC[C@@H](Cc1cccc2ccccc12)NCCc1cccc(C(F)(F)F)c1,0,11,-8,13,21
O=C(CCl)NC1CCCCN(Cc2ccc(OC(F)(F)F)cc2)C1=O (stereo not given),/,/,-8,/,/
COC(=O)C(C)Sc1ncnc2c1nnn2-c1ccc(F)cc1 (stereo not given),0,-1,-1,6,53*
SMILES,FBA Mtb inh,GDH-TPI counter,PrPC TRFRET,BJeLR viability,RecA splice inh
CN(NC1OC(=O)c2ccccc21)c1ccc(Cl)cc1[N+](=O)[O-] (stereo not given),-3,39*,-7,-2,0
CC(C)c1nc2cc(Cl)ccc2n(Cc2ccccc2)c1=O,3,-10,7,-3,10
CC(/C=C/C=C/c1ccccc1)=N/NC(=O)CNc1ccc(C)cc1,-3,33*,8,-5,4
C#CCNC(=O)C[C@H]1C[C@@]2(C(=O)OC)C(=C[C@H](COCc3ccccc3)O[C@@H]2C)N(CCCCCCCC)C1=O,/,/,-8,/,/
Cc1ccc(C(=O)/C=C/c2ccc(F)cc2)o1,-3,39*,-4,-6,-2
O=C(/C=C(\Nc1ccc(F)cc1)c1ccccc1)c1ccccc1,/,/,0,/,/
CN(CCOC(=O)c1cc2ccccc2o1)C1CN(Cc2cn(Cc3ccccc3F)nn2)S(=O)(=O)C1 (stereo not given),/,/,0,/,/
Cc1ccc(OCc2nnc(SCC(=O)Nc3ccc(OCc4ccccc4)cc3)n2-c2ccc(Cl)cc2)cc1,/,/,-5,/,/
COc1ccc(-c2nc(C#N)c(NCC3CCCO3)o2)cc1 (stereo not given),177*,16,9,-4,/
CC1(C)CC(=O)C=C(NNC(=O)c2ccccc2O)C1,0,40*,-8,19,-9
Cc1cccc(N(C)S(=O)(=O)c2ccc(-c3cnc(C4CC4)o3)cc2)c1,0,6,9,65*,10
CCc1cccc(-n2c(C)cc(O)cc2=O)c1,/,/,15,/,/
O=C(NCc1ccc(Cl)cc1)O[C@H]1CC[C@@]23CCCN2C(=O)CCC[C@H]3C1,/,/,2,/,/
COC(=O)Cc1nnn2c1[C@H](C)[C@H](c1cccc(OC)c1OC)OCC2,/,/,4,/,/
COCc1cc(N2CCNC[C@H]2C)ccc1N1CCN(Cc2ccccc2)[C@@H](C)C1,/,/,-6,/,/
CCn1c(COc2ccc(Cl)cc2)nnc1SCC(=O)Nc1ccc(Oc2ccccc2)cc1,/,/,-2,/,/
O=c1/c(=C\c2ccc(F)cc2)sc2n1CCCN=2,0,33*,9,3,/
Cn1c2ccccc2c2cc(/C=C(\NC(=O)c3ccccc3)C(=O)O)ccc21,-3,35*,3,-6,0
Cc1ccsc1C(=O)N1CCN(S(=O)(=O)c2cccc(F)c2)CC1,2,-10,-5,11,1
CC(C)C/C(O)=C/c1nc2cc(Cl)ccc2oc1=O,-3,7,3,2,2
NS(=O)(=O)c1ccc(N2N=C(c3ccccc3)CC2c2cccc(Cl)c2)cc1 (stereo not given),178*,19,10,/,/
CC(COc1cccc(F)c1)CN1CCC(C(O)(c2ccccc2)c2ccccc2)CC1 (stereo not given),/,/,-5,/,/
C#CCNC(=O)C[C@H]1C[C@@]2(C(=O)OC)C(=C[C@H](C3CCCC3)O[C@@H]2C)N(Cc2ccc(Cl)cc2Cl)C1=O,/,/,1,/,/
CC(C)N1CCc2c(sc(N)c2C#N)C1,22,32*,0,0,-52
COC(=O)c1ccc(S(=O)(=O)N2CCC(NC(=O)COc3ccc(F)cc3)CC2)cc1,/,/,-5,/,/
O=[N+]([O-])c1ccc(N=Nc2c(Cl)cc(O)cc2Cl)cc1,-4,13,-25,102*,-1
CC(C)Cc1nc2oc3c(NCC4CCCO4)ncnc3c2c2c1CCC2 (stereo not given),8,-5,-4,7,3
COc1cccc(/C=N/NC(=S)Nc2cccc(S(=O)(=O)N(C)C)c2)c1,1,17,2,-11,-5
COC(=O)c1cccc(OCC(C)CN2CCC(C(O)(c3ccccc3)c3ccccc3)CC2)c1 (stereo not given),/,/,-4,/,/
C[C@H]1[C@@H](OC(=O)N2CCN(c3ccccc3)CC2)CC[C@@]23CCCN2C(=O)CCC[C@@H]13,/,/,-1,/,/
